Screening data deposited in PubChem BioAssay by National Center for Advancing Translational Sciences (NCATS).
Sampled rows, rich in hits. Any-hit rate of the full collection: about 6.7%.
KB-3-1 cytotox = kills parental KB-3-1 adenocarcinoma cells; KB-3-1 viability, CellTiter-Glo ATP luminescence, 72 h; Potency, µM (top dose mostly 46.1 µM), usual class: cytotoxic; 400,000 tested, 1.4% active; AID 1347075; also: % is scaled to controls: 0 for no effect and ±100 for the full control effect; nearly all actives have a fitted effect of over 60% in size
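Using CellTiter-Glo luminescence, growth of non-resistant KB-3-1 adenocarcinoma cells is assessed 72 h after pin-tool compound addition at 37 °C. Normalized responses across the concentration series yield fitted curves.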
MCF10A rereplic = DNA re-replication induction in MCF 10a cells. MCF 10A DNA re-replication, Hoechst nuclear intensity, 48 h. Potency, µM (series often up to 46.1 µM), for inactives: at the highest dose activity, positive = re-replication, actives largely listed as activators. 350,000 tested, 2.9% active. AID 624296; also: % of control where 0% means no effect; nearly all actives have a fitted effect of over 50% in size
SW480 rereplic = induces DNA re-replication in SW480 colon adenocarcinoma cells | Potency, µM (titrated, usually from 46.1 µM), for inactives: top-dose re-replication activation, actives largely listed as activators | AID 624297 | SW480 DNA re-replication, Hoechst DNA content imaging, 48 h | 340,000 tested, 1.8% active; also: % of control where 0% means no effect; nearly all actives have a fitted effect of over 55% in size
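DNA re-replication was detected as more nuclei of elevated Hoechst intensity after 48 hr exposure to compound (23 nL pinned per well of 250 cells).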
PINK1 modulator = PINK1 expression modulation. PINK1 immunofluorescence, high-content cytometry, 24 h. Potency, µM (doses to about 76.6 µM), inactives show top-dose activation (PINK1 increase), hits mostly activators. 410,000 tested, 0.2% active. AID 624263; active = well fitted activation curve with a large enough effect; inconclusive = small, poorly fitted or top-dose-only effect; cell line not stated here; also: % of control where 0% means no effect; nearly all actives have a fitted effect of over 65% in size
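PINK1 protein, normally rapidly degraded, was detected by immunofluorescence after 24 hour compound treatment of a stable cell line. Titration data (5 concentrations) came from laser-scanning cytometry, with CCCP-treated wells as controls.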
KB-V1 cytotox = KB-V1 MDR subline cytotoxicity; AID 1347076; 400,000 tested, 3.4% active; KB-V1 MDR cells viability, CellTiter-Glo, 72 h; Potency, µM (doses to about 46.1 µM), usual class: cytotoxic; also: % is scaled to controls: 0 for no effect and ±100 for the full control effect; nearly all actives have a fitted effect of over 60% in size
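KB-V1 cells (P-gp-expressing MDR subline of KB-3-1) in phenol-red-free DMEM with 10% FBS were exposed to library compounds over a concentration series for 72 h at 37 degrees C. Viability read by CellTiter-Glo luminescence; concentration-effect curves fitted after normalization.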
Numbers without * were called inactive; i = inactive; u = inconclusive; x = no result shown; [ ] = another dose, or the depositor's remark. Unless noted, calls follow the shape of the dose curve; as a rule, active = well fitted curve in the direction sought with a large enough effect; inconclusive = small, poorly fitted or top-dose-only effect, or another doubt; inactive = no such curve, though single readings can be large; an effect the other way counts as inactive or inconclusive. Potency is read from the fitted curve at half-maximal effect.

SMILES	KB-3-1 cytotox	MCF10A rereplic	SW480 rereplic	PINK1 modulator	KB-V1 cytotox
Cc1ccc(-n2cc(CNCCc3cscn3)c(-c3ccc(F)cc3)n2)cc1	i	u	84%	-1%	i
COc1cc(-c2nc3ccc(C)cn3c2NCc2ccccc2)ccc1-c1cccc(Cl)c1	i	u	u	4%	i
CCN1CCCC1CNCc1cc2ccc(SC)cc2nc1-c1cc(OC)ccc1OC (configuration not stated)	x	x	x	0%	x
Cc1oc(-c2ccc(Cl)cc2)cc1C(=O)/C(C#N)=C/Nc1ccccc1	i	13µM*	2%	5%	i
COc1ccccc1C(O)c1nccn1C (configuration not stated)	i	19%	-2%	0%	i
CCC(CC)C(=O)NCc1nc2cccnc2n1Cc1ccc(F)cc1	x	x	x	1%	x
COc1ccc(N2CCN(C(c3cccc(OC)c3OC)c3nnnn3C3CCCC3)CC2)cc1 (configuration not stated)	i	u	13µM*	2%	i
COc1ccc(C(=O)c2cn(Cc3ccc(F)cc3)c3ccc(C)cc3c2=O)cc1	i	x	x	2%	i
Cc1[nH]c(=O)c(C#N)cc1-c1csc(-c2ccccc2)n1	u	u	12%	0%	i
CC(=O)c1cccc(NC(=O)CSc2nc(N3CCCCC3)nc(N3CCCCC3)n2)c1	i	5%	2.2µM*	5%	i
O=S(=O)(c1ccc(NC(=S)N/N=C/c2c3ccccc3cc3ccccc23)cc1)N1CCOCC1	3.7µM*	u	13µM*	u	u
CCOC(=O)c1ccccc1NC(=O)C1CCN(c2ncnc3sc(C)c(C)c23)CC1	u	u	-10%	-3%	23µM*
Nc1cccc2c1C(=O)N(C(=O)/C=C/c1cccc(F)c1)C2=O	u	u	18µM*	2%	u
CCS(=O)(=O)N(CC(=O)Nc1cccc2ccccc12)c1ccc(OC)cc1	i	4%	-1%	-1%	13µM*
COc1ccc(CN([C@H](C)CO)S(=O)(=O)N(Cc2ccccc2)[C@H](CO)C(C)C)cc1	i	-11%	-15%	1%	i
COCCNC(=O)c1c(N)n(/N=C/c2ccc(F)cc2)c2nc3ccccc3nc12	i	2.6µM*	5.8µM*	4%	i
Cn1nnnc1Sc1ncnc2scc(-c3ccsc3)c12	u	16µM*	u	-1%	i
Cc1cc(C)c(NS(=O)(=O)c2ccc(-c3coc(C)n3)cc2)c(C)c1	i	x	x	3%	i
O=C(Nc1ncccc1O)c1ccc2c(c1)OCCO2	4.1µM*	11%	18%	3%	u
CC(C(=O)c1ccccc1)[n+]1ccc(Cl)c2ccc(Cl)cc21 (configuration not stated)	i	x	x	0%	i
COc1ccc(CN(Cc2ccccn2)C(=O)CN2C(=O)C(C)Oc3ccccc32)cc1 (configuration not stated)	i	28%	14%	-2%[38.3 µM]	2.1µM*
COc1cc(/C=C2\SC(=N)N(c3ccc(F)cc3)C2=O)ccc1O	i	18µM*	u	3%	u
CCNC(=S)NNC(=O)c1ccccn1	i	21%	-324%	-1%	12µM*
COC(=O)[C@@]12C[C@@H](CC(=O)NCc3cccc(C(F)(F)F)c3)C(=O)N(Cc3cccc4ccccc34)C1=CCC(C)(C)C2	i	x	x	x	u
O=C(CCl)N(CCc1ccccc1)CCc1ccccc1	u	23µM*	4.1µM*	-1%	u
SMILES	KB-3-1 cytotox	MCF10A rereplic	SW480 rereplic	PINK1 modulator	KB-V1 cytotox
COc1ccc(C#Cc2c(-c3ccccc3)n(C)c3ccccc23)cc1	u	u	u	4%	i
O=C(c1ccc(Oc2ccc(C(F)(F)F)cc2[N+](=O)[O-])cc1)N1CCOCC1	u	9%	-13%	-2%	23µM*
O=S(=O)(c1ccccc1)c1nc(-c2ccc(F)cc2)oc1N1CCCCCC1	i	x	x	0%	u
CCN(CC)c1ccc(C(=O)Nc2cccc(F)c2)cc1	i	u	13µM*	5%	i
CC(C)c1ccc(/C=N/NC(=O)c2cc(-c3cccc([N+](=O)[O-])c3)n[nH]2)cc1	u	18µM*	-7%	8%	i
CC1Cc2nc(SCC(=O)N3CCc4ccccc43)n(C)c(=O)c2S1 (configuration not stated)	i	7%	-4%	1%	2.6µM*
Cc1cccc(OCc2ccc(C(=O)N3CCOCC3)o2)c1	i	-2%	-1%	1%	i
COc1cc2c(cc1OC)C(c1ccc(-c3ccc(Cl)cc3Cl)o1)=NCC2	23µM*	u	u	4%	2.6µM*
CCn1ncc(/C=N\NC(=O)COc2cc(C)cc(C)c2)c1C	u	9%	u	9%	12µM*
CC(C)C(NS(C)(=O)=O)c1nnc2n1CCN(Cc1ccc3cccnc3c1)CC2 (configuration not stated)	x	x	x	1%	x
CCOc1cc(N2CCOCC2)c(OCC)cc1NC(=O)CN1C(=O)NC(CC)(c2ccc(F)cc2)C1=O (configuration not stated)	i	5%	-1%	-1%	u
Cc1cccc(OCC(=O)Nc2ccc(S(=O)(=O)N(Cc3ccccc3)c3ccccc3)cc2)c1	i	x	x	3%	i
Cc1ccc2nc(Cl)c(/C=N/NC(=O)CN3CCOCC3)cc2c1	i	-4%	-26%	2%	i
COc1ccc(Nc2nc(N)c(C(=O)c3ccc(F)cc3)s2)cc1	u	2.6µM*	4.1µM*	2%	1.3µM*
Cc1c(C(=O)NCc2ccccn2)oc2c(Cl)cccc12	i	12%	0%	0%	8.2µM*
Cc1[nH]c2ccccc2c1C1(O)C(=O)N(Cc2ccccc2)c2ccc(Br)cc21 (configuration not stated)	i	x	x	0%	i
CC(=O)Nc1ccc2nc(-c3cc(C)ccc3C)[nH]c2c1	u	x	x	7%	16µM*
Cc1cc2ccccn2c1C(C[N+](=O)[O-])c1ccc(N(C)C)cc1 (configuration not stated)	i	0%	25%	1%	i
COc1ccccc1-c1ccnc(-n2ncc(C(=O)NC(C)(C)CO)c2C2CC2)n1	x	x	x	0%	x
Cc1ccc(NC(=O)CCCSc2nc3ccccc3[nH]2)cc1	i	18%	-2%	2%	u
Cc1ccc2cc(C(c3nnnn3CC3CCCO3)N3CCCC4(CCCCC4)C3)c(=O)[nH]c2c1 (configuration not stated)	i	-7%	-2%	6%	15µM*
CCOc1ccccc1N1CCN(CC(=O)Nc2ccccc2C(=O)NC2CC2)CC1	i	18%	2%	2%	i
COc1ccc(C2=NN(C(=O)c3ccccc3)C(c3ccc(OC)c(OC)c3)C2)cc1OC (configuration not stated)	i	14%	-6%	-2%	i
Cc1ccc(-c2cc(C(F)(F)F)c(C#N)c(SCCC#N)n2)o1	i	u	9.2µM*	x	i
